This is an account of results in PubChem BioAssay.

In test [1] the target is Nuclear receptor coactivator 3 (Homo sapiens) (UniProt Q9Y6Q9). Put plainly: SRC3 coactivator transcriptional activity inhibitors, confirmation, cell-based, luminescence, quadruplicate (AID 588792;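 active means mean inhibition over 43.08%, the solvent-only control mean plus 3 SD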;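 further: 0% = DMSO treated cells and 100% = gossypol at 36 µM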). To be noted: HEK293 GAL4-SRC3 luciferase reporter, at 3.6 µM, stronger effect = higher value. For orientation: Reporter assays use an easily measured gene product as a stand-in for the process of interest.
Nuclear receptor coactivator 3 (Homo sapiens), sequence (Q9Y6Q9 whole entry, looked up, the tested form may be a part): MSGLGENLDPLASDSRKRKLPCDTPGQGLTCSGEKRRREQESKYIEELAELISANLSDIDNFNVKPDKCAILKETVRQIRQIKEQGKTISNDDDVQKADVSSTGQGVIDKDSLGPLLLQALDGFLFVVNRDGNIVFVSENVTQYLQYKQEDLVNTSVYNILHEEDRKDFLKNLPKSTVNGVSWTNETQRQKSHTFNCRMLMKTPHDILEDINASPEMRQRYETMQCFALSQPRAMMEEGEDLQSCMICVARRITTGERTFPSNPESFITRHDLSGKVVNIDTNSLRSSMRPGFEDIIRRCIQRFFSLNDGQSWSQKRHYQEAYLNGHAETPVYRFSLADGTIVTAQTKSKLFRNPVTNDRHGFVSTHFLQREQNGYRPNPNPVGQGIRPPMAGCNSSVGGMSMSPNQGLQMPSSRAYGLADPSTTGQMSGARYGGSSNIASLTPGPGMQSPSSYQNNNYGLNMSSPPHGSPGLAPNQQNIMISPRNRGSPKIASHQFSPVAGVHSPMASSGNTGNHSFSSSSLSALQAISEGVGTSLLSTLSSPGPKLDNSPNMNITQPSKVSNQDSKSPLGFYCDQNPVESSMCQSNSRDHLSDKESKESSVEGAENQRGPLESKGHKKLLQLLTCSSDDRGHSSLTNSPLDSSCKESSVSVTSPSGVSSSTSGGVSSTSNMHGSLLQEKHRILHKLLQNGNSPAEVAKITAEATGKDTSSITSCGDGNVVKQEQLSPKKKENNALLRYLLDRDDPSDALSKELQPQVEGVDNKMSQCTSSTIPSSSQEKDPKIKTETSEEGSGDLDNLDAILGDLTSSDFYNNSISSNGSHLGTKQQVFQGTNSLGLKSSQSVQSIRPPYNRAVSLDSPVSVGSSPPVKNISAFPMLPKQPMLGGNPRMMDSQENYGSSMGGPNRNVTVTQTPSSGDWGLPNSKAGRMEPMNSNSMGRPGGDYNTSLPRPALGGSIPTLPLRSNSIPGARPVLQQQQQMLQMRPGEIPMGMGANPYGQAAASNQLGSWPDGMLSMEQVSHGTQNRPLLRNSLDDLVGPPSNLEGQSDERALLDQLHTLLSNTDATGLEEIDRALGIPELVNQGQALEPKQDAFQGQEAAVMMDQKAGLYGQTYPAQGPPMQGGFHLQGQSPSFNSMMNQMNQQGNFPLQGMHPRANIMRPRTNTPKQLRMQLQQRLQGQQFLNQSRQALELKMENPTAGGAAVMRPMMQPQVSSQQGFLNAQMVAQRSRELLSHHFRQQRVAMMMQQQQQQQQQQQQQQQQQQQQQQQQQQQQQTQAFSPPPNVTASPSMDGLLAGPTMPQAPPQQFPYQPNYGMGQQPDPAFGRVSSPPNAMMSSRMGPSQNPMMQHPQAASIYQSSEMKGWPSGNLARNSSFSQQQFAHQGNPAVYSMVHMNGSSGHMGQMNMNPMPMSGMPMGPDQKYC

The subject of test [2] is transactivating tegument protein VP16 (Human herpesvirus 1), Gal4-VP16 luciferase reporter. Put plainly: VP16 transactivation inhibitors, counter-screen for SRC3 inhibitor project, cell-based, luminescence, high throughput (AID 588794). To be noted: mammalian cells, VP16-driven luciferase reporter luminescence; at 3.6 µM; stronger effect = higher value.

Unmarked numbers belong to inactive results. Activity calls are given as the source filed them. Unless noted, no stated cut-off is given here; in the data, active means inhibition above about 30%; inactive means the rest.

The term inhibition denotes the relative decrease from the control value, in per cent. `O=C(Cn1cnc([N+](=O)[O-])n1)N/N=C/c1cc(Cl)ccc1O`: the values for the inhibition in test [1] and in test [2] were 20.3% and 27.4%, respectively.

With `CCN1C/C(=C/c2ccc(N3CCOCC3)cc2)C(=O)/C(=C/c2ccc(N3CCOCC3)cc2)C1`, the figures for the inhibition in test [1] and in test [2] were 40.8% and 22.6%, respectively.

In the case of `COc1ccc(-c2ncncc2-c2ccc(Cl)cc2)c(O)c1`, the results for the inhibition in test [1] and in test [2] were 25.1% and 22.8%, respectively.

Take `COc1cc(/C=C(/C(=O)c2cccs2)c2nc3ccccc3[nH]2)cc(OC)c1O`: the inhibition in test [1] was 31.4%; in test [2], 12.1%.

`Clc1ccc(-c2noc(CSc3nnc(-c4ccncc4)n3-c3ccccc3)n2)cc1`: the inhibition was 8.46% in test [1] and 8.1% in test [2].

Regarding `O=C(NNC1=Nc2ccccc2SC1)c1ccc(Cl)cc1`, the inhibition is 24.6% in test [1] and 5.18% in test [2].

As to `CC1CCC(C(C)C)C(OC(=O)Cn2c(-c3ccc(Br)cc3)[n+](C)c3ccccc32)C1` (centres undefined), the inhibition was 3.76% in test [1] and 35.8% (active) in test [2].

Take `Cc1sc2ncnc(Sc3nnnn3-c3ccccc3)c2c1C`: the inhibition in test [1] was 0.37%; in test [2], -6.56%.

`COc1cc(C(=O)N/N=C/c2coc3ccc(Cl)cc3c2=O)ccc1O`: the inhibition in test [1] was 24.2%; in test [2], 15.9%.

Regarding `CN1CCCC(n2nc(Cc3ccc(Cl)cc3)c3ccccc3c2=O)CC1` (centres undefined), the inhibition in test [1] was 10.3%; in test [2], 2.25%.

In the case of `O=C(Nc1cc(C(=O)N2CCCC2)ccc1N1CCCC1)c1ccccc1F`, the inhibition in test [1] is 27.3%; in test [2], 13.1%.

On to `COc1ccc(NC(=O)c2ccc(-c3ccccc3)cc2)cc1S(=O)(=O)N1CCOCC1`, for which the figures for the inhibition in test [1] and in test [2] were 12% and 34.6% (active), respectively.

Regarding `Cc1ccc(C(=O)C[n+]2cc(-c3ccccc3)n3c2CCCCC3)cc1`, the results for the inhibition in test [1] and in test [2] were 6.68% and 22.9%, respectively.

As to `COc1ccc(/C=C/C(=O)C23CC4CC(CC(C4)C2)C3)cc1CN1CCOCC1`, the inhibition in test [1] was 22.6%; in test [2], 6.66%.

In the case of `CC1(C)CC2(CC(c3ccccc3F)c3cc(Cl)c(O)cc3O2)NC(=S)N1` (centres undefined), the inhibition is 16.6% in test [1] and 6.57% in test [2].

Regarding `CC(C)(C)OC(=O)NCc1ccc(CNC(=O)c2[nH]cnc2C(=O)NC2CCN(C(=O)OC(C)(C)C)CC2)cc1`, the inhibition in test [1] is 4.73%; in test [2], -0.72%.

Consider `COc1cccc(C(=O)Oc2c(Br)cc(Br)cc2/C=N/NC(=O)c2cc(C)[nH]n2)c1`, for which the inhibition in test [1] and in test [2] was 18.3% throughout.

Turning to `CCc1ccc(C(=O)COC(=O)c2cncc(Br)c2)cc1`, the inhibition in test [1] is 10.2%; in test [2], 7.77%.

`Cc1ccsc1/C=N/NC(=O)CNC(=O)c1ccccc1`: the inhibition in test [1] was -11.5%; in test [2], -7.26%.

Consider `COc1cccc(/C=N/NC(=O)c2ccc(=O)n(C)c2)c1O`, for which the inhibition is 12.1% in test [1] and 9.91% in test [2].

Regarding `C=CCc1cccc(/C=N/NC(=O)CCC(=O)Nc2ccc(F)cc2)c1O`, the inhibition in test [1] is 26.2%; in test [2], 21.1%.

Regarding `CCCC(=O)NC(c1ccc(OC)cc1)c1ccc2cccnc2c1O` (centres undefined), the inhibition in test [1] is 57.7% (active); in test [2] it was 63.7% (active).

For `CC(C)NC(=O)N(C)C[C@H]1Oc2ccc(NS(=O)(=O)c3ccc(Cl)cc3)cc2CC(=O)N([C@@H](C)CO)C[C@@H]1C`, the values for the inhibition in test [1] and in test [2] were 5.62% and -1.86%, respectively.

On to `Cc1[nH]n(-c2ccccc2)c(=O)c1/C=N/Nc1nncc(-c2ccccc2)n1`, for which the inhibition in test [1] was 74.3% (active); in test [2] it was 67.5% (active).

For `COc1ccc(OC)c(NC(=O)c2cccc(N3C(=O)C4C5C=CC(C6CC56)C4C3=O)c2)c1` (centres undefined), the inhibition in test [1] is -11.6%; in test [2] it was 7.26%.

Regarding `CCc1ccc(OCC(=O)NC(NC(=S)Nc2ccc(Cl)cc2)C(Cl)(Cl)Cl)cc1` (centres undefined), the results for the inhibition in test [1] and in test [2] were -0.7% and 0.6%, respectively.

For `COc1ccc(C(C(=O)NC2CCCCC2)N(C(=O)CCl)c2ccc(Cl)cc2)cc1` (centres undefined), the figures for the inhibition in test [1] and in test [2] were 54.1% (active) and 24.8%, respectively.

Turning to `COc1cc(NC(=O)C2CCN(S(=O)(=O)c3ccc(N4CCCC4=O)cc3)CC2)cc(OC)c1`, the inhibition in test [1] is 7.83%; in test [2] it was 5.99%.

As to `O=C(Nc1ccn(Cc2ccccc2F)n1)c1ccc(COc2ccccc2Cl)cc1`, the results for the inhibition in test [1] and in test [2] were 10.9% and 22.1%, respectively.

Consider `CCCCNS(=O)(=O)c1ccc(S(=O)(=O)NCc2ccncc2)cc1`, for which the inhibition in test [1] is 16.5%; in test [2], 25.1%.

As to `S=C(N/N=C/c1ccc2ncccc2c1)Nc1cccnc1`, the inhibition was -1.24% in test [1] and -17.5% in test [2].

As for `Cc1ccc(N=Nc2ccc3ccccc3c2O)cc1`, the inhibition in test [1] was 30.8%; in test [2], 17.5%.

For `O=[N+]([O-])c1ccccc1NC1CCN(Cc2ccccc2)CC1`, the inhibition in test [1] was -4.81%; in test [2] it was 0.87%.

With `O=C(CN1CC(c2ccccc2)CC1=O)N/N=C/c1cc(Br)ccc1O` (centres undefined), the inhibition in test [1] was 15.1%; in test [2] it was 10.9%.

Turning to `COc1cccc(/C=N/Nc2cc(-n3nc(C)cc3-c3ccccc3)ncn2)c1O`, the inhibition in test [1] is 28.9%; in test [2], -9.27%.

On to `O=S(=O)(CC(CN1CCCCC1)N1CCCCC1)c1ccc2ccccc2c1` (centres undefined), for which the inhibition in test [1] was 4.5%; in test [2], 6.94%.

Regarding `CN(C)S(=O)(=O)c1ccc(N2CCN(S(=O)(=O)c3ccc(F)cc3)CC2)c(Cl)c1`, the figures for the inhibition in test [1] and in test [2] were 41.9% and 28.5%, respectively.

As for `CC(=O)c1c(O)cc2c3c1OC(C)(C)C1CCC(C)(CC31)O2` (centres undefined), the inhibition in test [1] is 46.2% (active); in test [2], 30.9% (active).

For `O=C(N/N=C/c1cc(Br)c(Br)s1)c1ccncc1`, the inhibition is 31.1% in test [1] and 18.5% in test [2].

For the compound `COC(=O)c1ccc(NC(=O)Cn2c(-c3nonc3N)nc3ccccc32)cc1`, the inhibition in test [1] is 17%; in test [2] it was 3.85%.

Take `COc1ccc(NC(=O)c2oc3ccc(S(=O)(=O)N4CCC5(CC4)OCCO5)cc3c2C)cc1`: the inhibition in test [1] is 5.45%; in test [2], 8.97%.

Turning to `Cc1c(Cl)cccc1NC(=O)Nc1ccccc1C(N)=O`, the inhibition was 29.1% in test [1] and 27.1% in test [2].

In the case of `O=C(CNc1cccc2ccccc12)N/N=C/c1ccc[nH]1`, the inhibition in test [1] was 7.38%; in test [2] it was 5.09%.

As to `COc1ccc2c(=O)c3c(=O)n(CCc4ccccc4)c(C(C)C)nc3oc2c1`, the inhibition is 4.29% in test [1] and 17.5% in test [2].

In the case of `c1csc(Cc2nn3c(-c4ccncc4)nnc3s2)c1`, the inhibition is 29.8% in test [1] and 20.8% in test [2].

As to `CCOC(=O)C1=CCN(S(=O)(=O)c2ccc(C)cc2)C1c1cccc(Cl)c1` (centres undefined), the figures for the inhibition in test [1] and in test [2] were 15.1% and 6.03%, respectively.

For `CCOc1cc(N2CCOCC2)c(OCC)cc1NC(=O)c1cc(-c2ccco2)nc2ccccc12`, the inhibition in test [1] is 17.5%; in test [2], 8.51%.
